Source: PubChem (National Center for Advancing Translational Sciences (NCATS))
In the library only some 3.4% were active in any assay of this set; here they are far more common.
IMPase cell inh = qHTS Assay for Identifying the Cell-Membrane Permeable IMPase Inhibitors | Inositol monophosphatase 1 (Rattus norvegicus), P97697 | CHO-M1 cells, IP1 accumulation, HTRF TR-FRET ratio | inhibition (IP1 accumulation), % at 46.1 µM | 120,000 tested, under 10 active | AID 901, 2007; active = well fitted curve in the direction sought with a large enough effect in the signal ratio, not every such curve was filed as active; inconclusive = small, poorly fitted or top-dose-only effect, or a change in a side signal; inactive = no such curve, though single readings can be large or run the other way; the % refers to the signal ratio;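 also: cells stimulated with carbachol in lithium chloride buffer; higher means more IMPase inhibition seen as more IP1 and lower FRET ratio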
Target sequence (P97697 whole entry, looked up): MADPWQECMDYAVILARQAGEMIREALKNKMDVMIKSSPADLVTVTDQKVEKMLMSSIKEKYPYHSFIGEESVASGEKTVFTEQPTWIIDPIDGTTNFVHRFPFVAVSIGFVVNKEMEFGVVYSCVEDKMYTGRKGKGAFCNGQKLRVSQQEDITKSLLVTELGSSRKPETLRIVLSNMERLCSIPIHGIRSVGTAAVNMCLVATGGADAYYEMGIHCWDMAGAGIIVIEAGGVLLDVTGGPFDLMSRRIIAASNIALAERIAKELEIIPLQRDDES
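The IP-One HTRF competitive assay in carbachol-stimulated CHO-M1 cells quantifies cellular IP1. Compounds spanned up to 46 uM final, and activity is expressed as AC50 from concentration-response fits of the ratio and donor data.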
HTT aggregate = qHTS Multiplex Assay to Identify Dual Action Probes in a Cell Model of Huntington: Aggregate Formation (GFP). PC12 HttQ103-GFP aggregates, Acumen cytometry, 40 h. Potency, µM (series often up to 46.1 µM), actives largely listed as inhibitors. 220,000 compounds, 1.1% hits. AID 1688, 2009; also: nearly all actives have a fitted effect of over 60% in size
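Compounds (qHTS titration) were added to PC12 cells expressing an ecdysone-driven HTT exon 1 Q103–GFP fusion after induction with 100 nM tebufenozide. Aggregate formation was measured as GFP objects in cell lysates.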
PNC inhibitor = High Content Assay for Compounds that inhibit the Assembly of the Perinucleolar Compartment; activity change (PNC), negative = inhibition, % at 10 µM; PC3M PTB-GFP, PNC prevalence imaging, 16 h; active compounds read low; 140,000 compounds, 3.1% hits;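 active = readout at or below -70, meaning at least 70% loss of cells showing the perinucleolar compartment, a nuclear body marking cancer cells; inconclusive = readout between -30 and a set limit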
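PC3M cells stably expressing PTB-GFP, 750–1000 cells/well, treated 16 h at 37 °C with compound (23 nl of library stock), in duplicate. After paraformaldehyde fixation and Hoechst stain, imaged at 20x; PNC prevalence scored by image analysis.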
NPSR antag = qHTS Assay for Antagonists of the Neuropeptide S Receptor: cAMP Signal Transduction; AID 1461, 2008; CHO-NPSR cells, cAMP TR-FRET, antagonist mode; Potency, µM (doses to about 38.3 µM), hits mostly inhibitors; 220,000 compounds, 1% hits; Q6W5P4; also: nearly all actives have a fitted effect of over 50% in size
Target sequence (Q6W5P4 whole entry, looked up): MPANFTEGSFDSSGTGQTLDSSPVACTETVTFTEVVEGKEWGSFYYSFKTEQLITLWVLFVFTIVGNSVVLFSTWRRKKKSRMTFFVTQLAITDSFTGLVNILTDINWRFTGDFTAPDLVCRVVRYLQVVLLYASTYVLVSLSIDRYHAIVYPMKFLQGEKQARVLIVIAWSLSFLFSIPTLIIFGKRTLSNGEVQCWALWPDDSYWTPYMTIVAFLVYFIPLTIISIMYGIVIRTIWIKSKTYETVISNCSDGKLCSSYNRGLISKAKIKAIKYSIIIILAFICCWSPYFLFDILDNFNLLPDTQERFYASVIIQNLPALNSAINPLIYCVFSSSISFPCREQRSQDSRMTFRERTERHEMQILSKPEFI
IMPase Li inh = qHTS Assay for Identifying the Cell-Membrane Permeable IMPase Inhibitors: Potentiation with Lithium | Potency, µM (highest dose often 59.4 µM), usual class: inhibitors | CHO-M1 cells, IP1 TR-FRET (IP-One), carbachol + lithium | 210,000 compounds, 0.35% hits;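 also: IP1 builds up when IMPase is blocked and the TR-FRET signal falls; nearly all actives have a fitted effect of over 50% in size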
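Concentration–response in CHO-M1 cells, lithium-potentiated; 30 min at 37C. IP1 detected by competitive TR-FRET after 10 min lysis at RT. Hill-fitted AC50.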
HTT ATP protect = qHTS Multiplex Assay to Identify Dual Action Probes in a Cell Model of Huntington: Cytoprotection (ATP); Potency, µM (top dose mostly 56.4 µM), usual class: activators; 230,000 compounds, 0.14% hits; PC12 HTT-Q103 induced, cytoprotection, ATP luminescence, 40 h; also: nearly all actives have a fitted effect of over 45% in size
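Cells were plated at 1500 per well in phenol red-free DMEM with 5% equine and 5% calf serum. Tebufenozide (100 nM final) and compounds were added, then ATPlite reagent, and luminescence was read.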
Hits are given with their value; – = inactive; ? = inconclusive; · = no result shown; [ ] = dose if it differs, or a comment. Unless noted, calls follow the shape of the dose curve; as a rule, active = well fitted curve in the direction sought with a large enough effect; inconclusive = small, poorly fitted or top-dose-only effect, or another doubt; inactive = no such curve, though single readings can be large; an effect the other way counts as inactive or inconclusive.

SMILES	IMPase cell inh	HTT aggregate	PNC inhibitor	NPSR antag	IMPase Li inh	HTT ATP protect
CN(C)c1ccc(/C=C(\C#N)C(=O)Nc2nc3c(s2)CCN(Cc2ccccc2)C3)cc1	–	–[9.22 µM]	–	–	–	–
Cc1cccc(OCCCSc2nc3ccccc3[nH]2)c1	–	–	?	–	·	–
O=C(Nc1nc(-c2cccs2)c(-c2ccccc2)s1)c1ccco1	–	–[9.22 µM]	–	–	–	–
O=C(c1cn(-c2ccccc2)nc1-c1ccc(Br)cc1)N1CCOCC1	·	–	-114	–	–	·
COC(=O)c1sc2nc(C)nc(SCC(=O)C(C)(C)C)c2c1C	·	?	·	–	–	–
CCOC(=O)N1CCN(C2CC(=O)N(c3ccc(Cl)c(Cl)c3)C2=O)CC1 (stereo not drawn)	–	–	-100	–	–	–[10 µM]
O=C(O)CSc1c(-c2cccs2)[nH]c2ccccc12	·	–	?	–	–	–[10 µM]
Cc1c(N2C(=O)c3cccc4cccc(c34)C2=O)cnn1C	·	–[9.22 µM]	·	–	·	–[10 µM]
COc1ccc2c(c1)OC(C)(C)C(c1ccccc1)C2c1ccc(OCCN2CCCC2)cc1 (stereo not drawn)	·	?	·	·	·	–
COc1ccc2c(C)cc(SCC(=O)Nc3ncc(Cl)cc3Cl)nc2c1	·	–	–	?	13µM	–[10 µM]
CN(C)S(=O)(=O)c1ccc(Cl)c(NC(=O)CSc2nc3c(cc2C#N)C(=O)CC(C)(C)C3)c1	·	?	-108.7	–	–	·
COc1ccc2cc3c(N)nn(C(=O)c4cccc(F)c4)c3nc2c1	·	1µM	·	–	·	–[10 µM]
COc1ccc2sc(/C=C/c3ccccc3O)[n+](C)c2c1	·	–	·	13µM	–	·
Brc1ccc(-c2cn3nc4c(nc3n2)CCCC4)cc1	–	–	-100	–	–	–
Cc1cc(C(N)=O)nn1-c1c(Cl)cc(Cl)cc1Cl	·	–[9.22 µM]	·	–	·	–[10 µM]
c1ccc(CSc2nc3ccccc3[nH]2)cc1	·	–[9.22 µM]	·	–	·	–[10 µM]
CCC(Oc1ccccc1)C(=O)Nc1ccccc1OC (stereo not drawn)	–	–	–	–	–	–
Fc1ccc(-c2nc3n(c2-c2ccncc2)CCS3)cc1	·	·	·	·	–	?
Cc1nn(-c2ccccc2)c(C)c1/C=N/NC(=O)c1cc(C(C)(C)C)[nH]n1	–	–	-83	–	–	–[10 µM]
COc1ccc2[nH]c(=O)c(CN(C(=O)c3ccccn3)c3ccccc3)cc2c1	–	–	-92	–	–	–[0.074 µM]
CCCCNC(=S)NNC(=O)c1cccnc1	·	–	-87	–	–	–[10 µM]
N#Cc1c2c(c(-c3ccccc3Cl)[nH]c1=S)CCCC2	·	–	·	?	10µM	–[10 µM]
COC(=O)C1=C(C(=O)OC)[C@@H]2N(C)c3ccc(OC)cc3[C@@]23C[C@@H](C(=O)OC)N(S(=O)(=O)c2c(C)noc2C)C3=N1	·	·	·	·	–	–[10 µM]
Cc1cccc(C(=O)Nc2cccc(C(=O)N3CCOCC3)c2)c1	–	–	-108	–	–	–
Cc1cc(S(=O)(=O)N(C)CCc2ccccc2)ccc1-n1cnnn1	–	–	–	–	·	–[10 µM]
SMILES	IMPase cell inh	HTT aggregate	PNC inhibitor	NPSR antag	IMPase Li inh	HTT ATP protect
Oc1ccc(N2CCN(c3ncnc4sc5c(c34)CCC5)CC2)cc1	–	11.2µM	?	?	–	–[10 µM]
COc1ccc2c(Cc3c4ccccc4cc4ccccc34)cncc2c1O	·	·	·	·	–	–[10 µM]
COc1ccc(C(=O)COC(=O)c2ccc(NC(=O)c3ccccc3)cc2)cc1	–	–	–	–	11µM	–
Cc1ccc(OCC(=O)N2CC3(C)CC2CC(C)(C)C3)cc1 (stereo not drawn)	–	–	-100	–	–	–[10 µM]
CCCCc1nnc(NC(=O)Cn2cnc3ccccc3c2=O)s1	·	–	·	–	–	–[10 µM]
O=C(O)CCNc1ncnc2nc[nH]c12	·	·	·	·	–	–[10 µM]
COc1ccccc1N1C(=O)CC(Sc2ncccc2C(=O)O)C1=O (stereo not drawn)	–	–	-100	–	–	–[10 µM]
CCOC(=O)C1CCN(C(=O)COc2ccc(Cl)cc2C)CC1	–	–	-87	–	–	–
O=c1cc(-c2cccs2)oc2ccc(Cl)cc12	–	–	–	–	·	–
COc1ccc(O[C@H]2C=C[C@@H](c3ccccc3)O[C@H]2CO/N=C\C[C@@H]2C=C[C@H](OC(C)=O)[C@H](COC(C)=O)O2)cc1	·	·	·	·	·	–[10 µM]
CCc1cccc2c(C(=O)COC(=O)C3=NNC(=O)CC3)c[nH]c12	·	–[9.22 µM]	·	–	–	–[1.9 µM]
CC1CCC2(CC1)NC(=O)N(CC(=O)Nc1nc(-c3ccc(F)cc3)cs1)C2=O (stereo not drawn)	–	–	?	–	14.1µM	–
Cc1ccccc1OCC(=O)NCC(=O)N/N=C/c1ccc(Br)o1	·	–	-114	–	–	·
CCOc1ccc2nc(C)cc(Nc3cccc([N+](=O)[O-])c3)c2c1	·	–	-102	–	–	–[0.074 µM]
CCCn1c(=O)c(C(=O)Nc2nnc(C)s2)c(O)c2ccccc21	·	·	·	·	·	–[10 µM]
COC(=O)N1CCC[C@@]2(CCN(C(=O)Nc3ccccc3)C2)C1	·	·	·	·	–	–
CC(NC(=O)Cn1ncc(Cl)c(Cl)c1=O)C12CC3CC(CC(C3)C1)C2 (stereo not drawn)	·	?	–	10µM	–	–[10 µM]
Cc1cc(NC(=O)CSc2nc(-c3ccco3)cc(C(F)(F)F)n2)no1	–	–	-116	–	–	–[10 µM]
COc1cccc(OC)c1OCCNC[C@@H]1CSc2ccccc2O1	–	·	·	·	·	–[1.9 µM]
CCN(CC)c1ccc2cc(-c3nc4ccccc4n3C)c(=O)oc2c1	–	?	?	?	–	–
O=C(/C=C/c1ccc(Cl)cc1)NC(=S)Nc1ccc(NC(=O)c2ccco2)cc1	–	–	-112	–	–	–[10 µM]
Cc1ccc(C2c3sc(=O)[nH]c3SC3C4CC(C5C(=O)N(C(C)C(=O)O)C(=O)C45)C23)cc1 (stereo not drawn)	·	–	-89.9	–	–	–[10 µM]
COC(=O)c1ccccc1NC(=O)Cn1c(-c2nonc2N)nc2ccccc21	–	–	-98	–	–	–[10 µM]
C/C=C(/CC[C@@H](C)[C@H]1CCC2C3=CC[C@H]4[C@H](C)[C@@H](O)CC[C@]4(C)C3CC[C@@]21C)C(C)C (stereo partly drawn)	·	·	·	·	–	–
